Experimental data published in the supplement of paper PMC10849652.
The full data set covers some 8,800 targets. This sample favours those with a hit. About 0.5% of all pairs of compound and target were hits.

How the values were obtained:
Assay in all cases: log2 fold change, soluble protein after heating vs DMSO (PISA); higher = thermal stabilisation; K562 lysate, 10 uM; active = over 0.2 and 3.5 SD of the protein, either way, in both replicates (recomputed)
[1] = compound: CCCS(=O)(=O)Nc1ccc(F)c(C(=O)c2c[nH]c3ncc(-c4ccc(Cl)cc4)cc23)c1F [vemurafenib]
Method in brief: (§1)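 K562 pellets were dounce-homogenised in PBS pH 7.4 containing 1 mM MgCl2, and the crude extract, at 1 mg/mL protein, was exposed to 10 μM compound for 30 min. Aliquots were heated for 3 min across 48°C-58°C, pooled, brought to 0.5% NP-40 at 4°C and spun at 21,000xg for 90 min, with the supernatant taken as soluble protein. TMTpro 16plex LC-MS/MS with equalised channel sums quantified that protein. Values are log-two fold changes in thermal stability relative to solvent controls, taken from duplicates.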

[2] = compound: CCCS(=O)(=O)Nc1ccc(F)c(C(=O)c2c[nH]c3ncc(Cl)cc23)c1F
Method in brief: as §1

[3] = compound: CCN(CCCOc1ccc2c(Nc3cc(CC(=O)Nc4cccc(F)c4)[nH]n3)ncnc2c1)CCOP(=O)(O)O [barasertib]
Method in brief: as §1

[4] = compound: CC[C@@H]1C(=O)N(C)c2cnc(Nc3ccc(C(=O)NC4CCN(C)CC4)cc3OC)nc2N1C1CCCC1
Method in brief: as §1

[5] = compound: CC[C@@H]1C(=O)N(C)c2cnc(Nc3ccc(C(=O)N[C@H]4CC[C@H](N5CCN(CC6CC6)CC5)CC4)cc3OC)nc2N1C(C)C [volasertib]
Method in brief: as §1

[6] = compound: CCn1c(C(=O)N(C2CC2)C2CC2)cc2c3c(ncn3C)c(Nc3cc(C)n(C)n3)nc21
Method in brief: as §1

[7] = compound: CCn1cc(-c2ccnc3[nH]c(-c4cccc(CN(C)C)c4)cc23)c(-c2ccc(NC(=O)N(C)C)cc2)n1
Method in brief: as §1

[8] = compound: CN1CCC(CNc2ccc3ncc(-c4cccc(OC(F)(F)F)c4)n3n2)CC1
Method in brief: as §1

[9] = compound: CN1CCN(CCOc2cc(OC3CCOCC3)c3c(Nc4c(Cl)ccc5c4OCO5)ncnc3c2)CC1 [saracatinib]
Method in brief: as §1

[10] = compound: CN1CCN(c2nc(C3=C(c4c[nH]c5ccccc45)C(=O)NC3=O)c3ccccc3n2)CC1 [sotrastaurin]
Method in brief: as §1

[11] = compound: CN1CC[C@H](c2c(O)cc(O)c3c(=O)cc(-c4ccccc4Cl)oc23)[C@H](O)C1 [alvocidib]
Method in brief: as §1

[12] = compound: CN1CCc2c(c3ccccc3n2Cc2ccc(C(=O)NO)cc2)C1 [Tubastatin A]
Method in brief: as §1

[13] = compound: CNC(=O)C1=CC=CC=C1NC2=NC(=NC=C2Cl)NC3=C(C=C(C=C3)N4CCOCC4)OC
Method in brief: as §1

[14] = compound: CNC(=O)c1ccc(Nc2ncc(C(F)(F)F)c(NCc3nccnc3N(C)S(C)(=O)=O)n2)cc1 [defactinib]
Method in brief: as §1

[15] = compound: CNc1nc(-c2ccc3c(N)n[nH]c3c2)cc(N2C[C@@H](C(=O)NC3CCCCC3)CC[C@H]2C)n1
Method in brief: as §1

[16] = compound: COC(=O)N[C@@H](C)CNc1nccc(-c2cn(C(C)C)nc2-c2cc(Cl)cc(NS(C)(=O)=O)c2F)n1 [encorafenib]
Method in brief: as §1

[17] = compound: COC(=O)[C@H](CCSC)NC(=O)C1=C(C=C(C=C1)NC[C@H](CS)N)C2=CC=CC=C2
Method in brief: as §1

[18] = compound: COc1cc(Nc2ncc3c(n2)-c2ccc(Cl)cc2C(c2c(F)cccc2OC)=NC3)ccc1C(=O)O [alisertib]
Method in brief: as §1

[19] = compound: COc1cc2nc(-c3cc(F)ccc3O)nc(N[C@@H]3CNC[C@H]3C(C)(C)O)c2cc1OC
Method in brief: as §1

[20] = compound: COc1cc2ncnc(Nc3ccc(F)c(Cl)c3)c2cc1OCCCN1CCOCC1 [gefitinib]
Method in brief: as §1

Measured: log2 fold change

LAMP1 (UniProt P11279)
Sequence of UniProt P11279 (P11279 whole entry, looked up): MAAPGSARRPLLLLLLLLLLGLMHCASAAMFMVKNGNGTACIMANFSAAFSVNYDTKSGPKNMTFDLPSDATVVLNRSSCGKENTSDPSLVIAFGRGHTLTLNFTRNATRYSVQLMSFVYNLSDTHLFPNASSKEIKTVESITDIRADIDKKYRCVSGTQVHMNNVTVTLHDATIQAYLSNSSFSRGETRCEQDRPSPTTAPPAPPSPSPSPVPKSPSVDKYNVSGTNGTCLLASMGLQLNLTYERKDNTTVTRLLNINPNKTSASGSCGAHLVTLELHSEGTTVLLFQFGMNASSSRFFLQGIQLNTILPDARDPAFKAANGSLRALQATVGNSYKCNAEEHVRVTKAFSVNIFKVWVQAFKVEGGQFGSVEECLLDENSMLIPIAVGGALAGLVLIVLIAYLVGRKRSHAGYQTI
inactive: [1] -0.009 | [2] 0.02 | [3] 0.001 | [4] 0.059 | [5] 0.056 | [6] -0.097 | [8] 0.24 | [9] 0.018 | [10] 0.022 | [11] -0.242 | [12] 0.051 | [13] -0.013 | [14] -0.03 | [15] 0.059 | [16] 0.015 | [17] -0.047 | [18] 0.017 | [19] 0.028 | [20] 0.053
active: [7] -0.508

MBD2 (UniProt Q9UBB5)
Sequence of UniProt Q9UBB5 (Q9UBB5 whole entry, looked up): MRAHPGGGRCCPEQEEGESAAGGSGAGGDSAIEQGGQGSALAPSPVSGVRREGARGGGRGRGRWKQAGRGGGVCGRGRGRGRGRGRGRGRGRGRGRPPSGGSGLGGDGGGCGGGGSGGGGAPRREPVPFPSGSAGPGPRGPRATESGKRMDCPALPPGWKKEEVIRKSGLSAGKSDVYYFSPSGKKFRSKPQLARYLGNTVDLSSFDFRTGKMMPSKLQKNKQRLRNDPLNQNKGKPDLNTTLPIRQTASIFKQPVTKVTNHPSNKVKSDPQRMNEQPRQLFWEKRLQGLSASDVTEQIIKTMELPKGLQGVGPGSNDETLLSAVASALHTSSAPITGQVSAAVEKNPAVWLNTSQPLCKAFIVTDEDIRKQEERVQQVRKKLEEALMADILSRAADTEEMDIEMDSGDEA
inactive: [1] -0.014 | [2] 0.016 | [3] -0.009 | [4] 0.059 | [5] -0.021 | [6] 0.073 | [7] -0.005 | [8] -0.007 | [9] -0.036 | [10] -0.089 | [11] 0.026 | [12] -0.06 | [13] 0.001 | [14] 0.022 | [15] 0.083 | [16] 0.013 | [17] -0.061 | [18] 0.031 | [19] 0.024 | [20] -0.016

LRWD1 (UniProt Q9UFC0)
inactive: [1] 0.009 | [2] -0.013 | [3] -0.021 | [4] -0.016 | [5] -0.017 | [6] 0.023 | [7] -0.003 | [8] 0.036 | [9] 0.025 | [10] 0.03 | [11] 0.027 | [12] -0.2 | [13] -0.049 | [14] 0.059 | [15] -0.051 | [16] 0.01 | [17] 0.11 | [18] -0.001 | [19] 0.017 | [20] -0.024

MARK1 (UniProt Q9P0L2)
inactive: [1] -0.006 | [2] 0.064 | [3] -0.038 | [4] -0.045 | [5] -0.019 | [6] -0.018 | [7] -0.06 | [8] -0.241 | [9] 0.021 | [10] -0.17 | [11] -0.053 | [12] -0.087 | [13] -0.27 | [14] -0.267 | [15] 0.072 | [16] 0.075 | [17] 0.226 | [18] -0.007 | [19] -0.134 | [20] -0.004

MAPK6 (UniProt Q16659)
inactive: [1] 0.006 | [2] 0.001 | [3] 0.047 | [4] 0.034 | [5] -0.001 | [6] -0.029 | [8] -0.02 | [9] -0.014 | [10] 0.014 | [11] 0.133 | [12] -0.086 | [13] 0.115 | [14] 0.049 | [15] -0.023 | [16] -0.037 | [17] -0.092 | [18] -0.001 | [19] 0.072 | [20] 0.113
active: [7] 0.221

MAP2K2 (UniProt P36507)
Sequence of UniProt P36507 (P36507 whole entry, looked up): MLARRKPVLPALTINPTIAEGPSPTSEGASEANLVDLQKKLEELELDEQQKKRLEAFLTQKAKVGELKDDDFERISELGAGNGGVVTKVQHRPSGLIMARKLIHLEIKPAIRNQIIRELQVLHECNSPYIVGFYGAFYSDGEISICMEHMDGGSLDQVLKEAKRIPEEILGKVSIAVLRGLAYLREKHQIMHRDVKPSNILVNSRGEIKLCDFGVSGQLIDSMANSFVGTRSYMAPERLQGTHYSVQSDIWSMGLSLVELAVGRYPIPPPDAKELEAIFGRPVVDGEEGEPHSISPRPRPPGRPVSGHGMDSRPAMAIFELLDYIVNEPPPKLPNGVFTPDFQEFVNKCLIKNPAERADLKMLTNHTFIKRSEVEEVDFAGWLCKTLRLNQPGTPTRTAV
inactive: [1] 0.224 | [2] 0.184 | [3] 0.026 | [4] -0.076 | [5] -0.089 | [6] 0.008 | [7] 0.252 | [8] -0.047 | [9] 0.093 | [10] -0.002 | [11] 0.022 | [12] -0.026 | [13] 0.198 | [14] 0.036 | [15] 0.015 | [16] -0.046 | [17] -0.006 | [18] -0.013 | [19] 0.009 | [20] -0.013

LIMK2 isoform 3 (UniProt P53671)
Sequence of UniProt P53671 (P53671 whole entry, looked up): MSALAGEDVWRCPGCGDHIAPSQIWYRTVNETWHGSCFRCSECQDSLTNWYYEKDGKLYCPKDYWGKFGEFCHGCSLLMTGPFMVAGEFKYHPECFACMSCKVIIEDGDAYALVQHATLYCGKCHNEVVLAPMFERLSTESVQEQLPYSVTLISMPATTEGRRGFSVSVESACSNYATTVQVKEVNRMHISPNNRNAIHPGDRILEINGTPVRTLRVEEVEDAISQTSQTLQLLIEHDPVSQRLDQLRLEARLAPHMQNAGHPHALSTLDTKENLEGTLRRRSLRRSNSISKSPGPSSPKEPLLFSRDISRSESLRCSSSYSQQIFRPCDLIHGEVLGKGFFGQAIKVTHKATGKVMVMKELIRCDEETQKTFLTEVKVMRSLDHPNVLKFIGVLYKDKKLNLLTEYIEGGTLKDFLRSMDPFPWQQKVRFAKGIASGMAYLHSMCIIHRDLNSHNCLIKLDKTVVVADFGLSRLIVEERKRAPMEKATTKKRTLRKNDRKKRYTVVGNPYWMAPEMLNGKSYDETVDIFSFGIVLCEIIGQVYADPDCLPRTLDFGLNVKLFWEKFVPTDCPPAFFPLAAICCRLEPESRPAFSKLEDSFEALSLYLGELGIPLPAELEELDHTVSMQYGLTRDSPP
inactive: [1] 0.031 | [2] 0.046 | [3] -0.062 | [4] -0.173 | [5] -0.002 | [6] -0.046 | [8] 0.023 | [9] -0.017 | [10] -0.05 | [11] -0.002 | [12] 0.02 | [13] 0.068 | [14] -0.026 | [15] 0.102 | [16] 0.204 | [17] -0.189 | [18] 0.031 | [19] 0.033 | [20] -0.141
active: [7] 0.963

KLC1 isoform 6 (UniProt Q07866)
inactive: [1] 0.003 | [2] 0.004 | [3] -0.002 | [4] 0.012 | [5] -0.04 | [6] 0 | [7] 0.019 | [8] -0.063 | [9] 0.015 | [10] -0.011 | [11] -0.015 | [12] -0.038 | [13] 0.02 | [14] -0.003 | [15] -0.018 | [16] 0.002 | [17] 0.002 | [18] 0.002 | [19] 0.014 | [20] -0.009

MOCS1 isoform 8 (UniProt Q9NZB8)
inactive: [1] 0.063 | [2] 0.022 | [3] 0.166 | [4] -0.043 | [5] -0.004 | [6] -0.015 | [7] -0.063 | [8] -0.013 | [9] 0.006 | [10] -0.018 | [11] -0.108 | [12] -0.008 | [13] 0.002 | [14] 0.113 | [15] -0.105 | [16] 0.039 | [17] -0.055 | [18] -0.099 | [19] 0.003
active: [20] 0.395

LARS2 (UniProt Q15031)
inactive: [1] -0.015 | [2] 0.007 | [3] 0.077 | [4] -0.103 | [5] -0.081 | [6] 0.061 | [7] 0.024 | [8] -0.073 | [9] 0.029 | [10] 0.072 | [11] 0.021 | [12] -0.06 | [13] -0.047 | [14] 0.013 | [15] -0.088 | [16] 0.038 | [17] -0.115 | [18] 0.051 | [19] 0.007 | [20] 0.012

MIF4GD isoform 3 (UniProt A9UHW6)
Sequence of UniProt A9UHW6 (A9UHW6 whole entry, looked up): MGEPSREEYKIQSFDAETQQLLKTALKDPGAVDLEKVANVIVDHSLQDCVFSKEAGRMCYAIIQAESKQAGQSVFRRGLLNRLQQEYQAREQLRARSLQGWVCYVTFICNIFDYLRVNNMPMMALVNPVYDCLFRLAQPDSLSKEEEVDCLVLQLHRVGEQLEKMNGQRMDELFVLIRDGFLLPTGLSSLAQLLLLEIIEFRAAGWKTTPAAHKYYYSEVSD
inactive: [1] 0.016 | [2] 0.009 | [3] 0.051 | [4] -0.019 | [5] -0.012 | [6] 0.037 | [7] 0.028 | [8] 0.015 | [9] 0.02 | [10] 0.017 | [11] 0.021 | [12] 0.014 | [13] 0.002 | [14] -0.01 | [15] -0.066 | [16] -0.012 | [17] 0.01 | [18] -0.037 | [19] 0.007 | [20] 0.049

MAST4 (UniProt O15021)
Sequence of UniProt O15021 (O15021 whole entry, looked up): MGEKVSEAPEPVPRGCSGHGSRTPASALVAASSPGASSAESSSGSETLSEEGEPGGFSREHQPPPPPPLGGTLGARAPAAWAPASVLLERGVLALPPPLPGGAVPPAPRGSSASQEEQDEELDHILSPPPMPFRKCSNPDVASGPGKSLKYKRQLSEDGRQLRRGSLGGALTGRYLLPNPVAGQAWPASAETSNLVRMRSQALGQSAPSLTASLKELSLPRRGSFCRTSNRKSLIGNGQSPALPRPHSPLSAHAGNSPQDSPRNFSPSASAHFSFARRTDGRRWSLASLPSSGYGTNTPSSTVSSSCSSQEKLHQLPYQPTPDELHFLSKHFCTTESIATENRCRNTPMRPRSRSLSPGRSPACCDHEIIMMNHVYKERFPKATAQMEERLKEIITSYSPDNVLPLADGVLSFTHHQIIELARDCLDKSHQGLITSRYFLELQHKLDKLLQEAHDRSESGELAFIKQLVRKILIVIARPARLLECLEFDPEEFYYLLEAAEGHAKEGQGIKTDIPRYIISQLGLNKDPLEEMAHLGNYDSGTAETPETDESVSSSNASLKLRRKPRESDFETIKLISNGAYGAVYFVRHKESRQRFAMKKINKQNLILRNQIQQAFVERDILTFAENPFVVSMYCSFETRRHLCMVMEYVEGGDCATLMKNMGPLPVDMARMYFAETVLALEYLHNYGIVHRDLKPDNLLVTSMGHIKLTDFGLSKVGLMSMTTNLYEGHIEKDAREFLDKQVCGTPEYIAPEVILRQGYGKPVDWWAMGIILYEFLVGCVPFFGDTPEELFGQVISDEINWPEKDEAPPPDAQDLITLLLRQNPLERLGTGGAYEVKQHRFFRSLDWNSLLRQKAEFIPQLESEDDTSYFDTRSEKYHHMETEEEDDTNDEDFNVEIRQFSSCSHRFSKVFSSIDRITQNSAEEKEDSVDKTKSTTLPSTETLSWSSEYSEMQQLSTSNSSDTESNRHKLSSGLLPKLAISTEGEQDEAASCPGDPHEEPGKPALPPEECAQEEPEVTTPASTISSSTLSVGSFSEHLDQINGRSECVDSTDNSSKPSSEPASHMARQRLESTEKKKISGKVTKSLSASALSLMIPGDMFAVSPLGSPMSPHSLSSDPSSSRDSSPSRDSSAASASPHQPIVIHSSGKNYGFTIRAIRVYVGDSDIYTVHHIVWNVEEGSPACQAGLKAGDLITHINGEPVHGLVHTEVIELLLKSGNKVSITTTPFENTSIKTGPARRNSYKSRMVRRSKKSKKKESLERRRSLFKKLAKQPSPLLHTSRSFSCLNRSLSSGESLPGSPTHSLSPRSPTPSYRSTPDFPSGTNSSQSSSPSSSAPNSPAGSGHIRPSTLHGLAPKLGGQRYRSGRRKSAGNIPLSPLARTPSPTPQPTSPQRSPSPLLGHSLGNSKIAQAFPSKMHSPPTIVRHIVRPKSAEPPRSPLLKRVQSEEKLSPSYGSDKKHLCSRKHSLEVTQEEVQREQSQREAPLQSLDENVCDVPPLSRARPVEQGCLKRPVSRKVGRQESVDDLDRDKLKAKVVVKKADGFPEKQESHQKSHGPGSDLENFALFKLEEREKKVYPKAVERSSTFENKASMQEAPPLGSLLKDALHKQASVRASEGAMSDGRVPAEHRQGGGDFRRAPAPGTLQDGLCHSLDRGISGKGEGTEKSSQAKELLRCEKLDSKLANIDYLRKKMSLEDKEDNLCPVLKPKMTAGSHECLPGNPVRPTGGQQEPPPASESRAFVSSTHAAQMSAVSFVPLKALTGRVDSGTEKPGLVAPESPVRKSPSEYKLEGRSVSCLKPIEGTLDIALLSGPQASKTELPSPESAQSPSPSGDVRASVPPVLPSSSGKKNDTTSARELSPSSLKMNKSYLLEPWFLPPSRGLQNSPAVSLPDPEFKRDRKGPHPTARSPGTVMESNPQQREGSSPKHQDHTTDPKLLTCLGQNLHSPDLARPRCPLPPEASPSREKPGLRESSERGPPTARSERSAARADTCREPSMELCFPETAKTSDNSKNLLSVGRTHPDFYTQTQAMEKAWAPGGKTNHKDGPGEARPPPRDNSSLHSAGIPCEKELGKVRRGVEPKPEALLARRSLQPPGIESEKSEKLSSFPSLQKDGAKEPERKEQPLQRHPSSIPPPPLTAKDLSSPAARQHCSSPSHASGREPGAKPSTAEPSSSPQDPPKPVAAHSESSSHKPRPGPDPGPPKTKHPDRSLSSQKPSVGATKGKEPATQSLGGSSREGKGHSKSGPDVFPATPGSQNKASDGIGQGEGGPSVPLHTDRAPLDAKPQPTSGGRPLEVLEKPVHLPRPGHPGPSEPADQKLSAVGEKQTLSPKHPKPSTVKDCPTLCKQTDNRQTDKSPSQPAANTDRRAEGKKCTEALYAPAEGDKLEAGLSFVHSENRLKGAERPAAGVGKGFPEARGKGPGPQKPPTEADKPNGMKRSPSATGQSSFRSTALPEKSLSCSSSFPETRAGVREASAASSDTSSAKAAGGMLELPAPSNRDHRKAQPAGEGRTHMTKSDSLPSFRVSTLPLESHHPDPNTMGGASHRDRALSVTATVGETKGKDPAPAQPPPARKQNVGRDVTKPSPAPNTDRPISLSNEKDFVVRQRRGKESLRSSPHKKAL
inactive: [1] -0.085 | [2] -0.049 | [3] 0.051 | [4] -0.126 | [5] -0.017 | [6] 0.121 | [7] -0.204 | [8] 0.059 | [9] -0.001 | [10] -0.015 | [11] 0.042 | [12] -0.11 | [13] 0.394 | [14] 0.282 | [15] -0.173 | [16] -0.036 | [17] 0.006 | [18] -0.043 | [19] 0.032 | [20] -0.066
